# APE1 inh = inhibitors of human APE1 endonuclease; AID 2517; Potency, µM (doses to about 65.8 µM), for inactives: at the top dose activity change, negative = inhibition, most hits filed as inhibitors; recombinant APE1, TAMRA/BHQ-2 abasic DNA cleavage fluorescence; 0.35% of 350,000 active; P27695;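 also: plate controls were vehicle for no effect and reference inhibitor for full effect; nearly all actives have a fitted effect of over 55% in size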
#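 Measures dequenching upon AP-site incision of a 5'-TAMRA/3'-BHQ-2 THF-containing duplex, 50 nM; human APE1 0.75 nM after 15 min room-temperature exposure to compound; kinetic three-point read at one-minute spacing.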
# WRN helicase inh = WRN helicase (human) inhibition; WRN helicase unwinding, fluorescent forked duplex, kinetic; Potency, µM (series often up to 114 µM), without a hit: at the highest dose activity change, negative = inhibition, most hits filed as inhibitors; 0.46% of 360,000 active; AID 651768; also: nearly all actives have a fitted effect of over 55% in size
#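 Kinetic fluorescence helicase assay: unwinding of a quenched forked DNA duplex (100 nM final) with 2 mM ATP final raises red fluorescence (525/598 nm). Compounds sat 15 min at room temperature with 20 nM WRN beforehand.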
# BLM helicase inh = blocks DNA unwinding by human BLM helicase; P54132; recombinant BLM DNA unwinding, fluorescence dequenching; Potency, µM (titrated, usually from 56.1 µM), for inactives: at the highest dose activity change, negative = inhibition, hits mostly inhibitors; 0.2% of 350,000 active; AID 2528;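 also: plate controls were vehicle for no effect and no enzyme for full effect; nearly all actives have a fitted effect of over 35% in size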
# RECQ1 inh-1 = blocks DNA unwinding by human RECQ1; P46063; RECQ1 DNA unwinding, red fluorescence kinetic read; Potency, µM (top dose mostly 57.3 µM), inactives show top-dose activity, negative = inhibition, hits mostly inhibitors; 0.54% of 240,000 active; AID 2549;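 also: plate controls were vehicle for no effect and no enzyme for full effect; nearly all actives have a fitted effect of over 30% in size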
#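 RECQ1T1 50 nM; forked duplex (20 bp + 30-nt ss tails) 200 nM, ATP 2 mM final; pH 8.0, 2 mM MgCl2, 2.5 ug/ml poly(dI-dC); 15 min compound preincubation; discontinuous kinetic read over 2 h at RT.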
# L3MBTL1 inh = L3MBTL1 (human) inhibition; Q9Y468; AlphaScreen L3MBTL1–H3K9me1 peptide binding; Potency, µM (series often up to 57.1 µM), for the others: top-dose activity, negative = inhibition, hits mostly inhibitors; 0.66% of 230,000 active; also: nearly all actives have a fitted effect of over 60% in size
#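 L3MBTL1 50 nM + b-AHA-H3(1-15)K9me1 75 nM, 30 min RT; compound added, 30 min RT; streptavidin donor/Ni-chelate acceptor beads 10 ug/mL each final, 30 min RT dark; AlphaScreen read.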
# RECQ1 conf = confirmation of human RECQ1 helicase inhibitors; shares compounds with RECQ1 inh-1; RECQ1 helicase DNA unwinding, fluorescence; Potency, µM (highest dose often 229 µM), for the others: at the top dose activity change, negative = inhibition, usual class: inhibitors; 28% of 610 active; AID 2708; also: nearly all actives have a fitted effect of over 45% in size
# ADP FP counter = ADP displacement flagged in RECQ1 inhibitor counter-screen | shares compounds with RECQ1 inh-1 | ADP fluorescence polarization displacement counterscreen | Potency, µM (titrated, usually from 228 µM), without a hit: top-dose activity change, negative = inhibition, hits mostly inhibitors | 27% of 530 active | AID 2711; also: nearly all actives have a fitted effect of over 45% in size
# RECQ1 inh-2 = confirmation of human RECQ1 helicase inhibitors | shares compounds with RECQ1 inh-1 | recombinant RECQ1 DNA unwinding, red fluorescence | Potency, µM (titrated, usually from 119 µM), for the others: top-dose activity, negative = inhibition, usual class: inhibitors | 15% of 1,100 active | AID 504841; also: nearly all actives have a fitted effect of over 50% in size
# Numbers without * were called inactive; i = inactive; ? = inconclusive; · = no result shown; [ ] = dose if it differs, or a comment. The list is not random: actives were taken first. Their share in the collection is about 0.92%. Calls follow the shape of the dose curve; as a rule, active = well fitted curve in the direction sought with a large enough effect; inconclusive = small, poorly fitted or top-dose-only effect, or another doubt; inactive = no such curve, though single readings can be large; an effect the other way counts as inactive or inconclusive. Unless noted, % is scaled to controls: 0 for no effect and ±100 for the full control effect; potency is read from the fitted curve at half-maximal effect.
SMILES,APE1 inh,WRN helicase inh,BLM helicase inh,RECQ1 inh-1,L3MBTL1 inh,RECQ1 inh-2,others
Nc1c(C(=O)Nc2ccccc2F)sc2nc(-c3cccnc3)ccc12,13%,-5%,-6%,32µM*,·,-15%,
CN1C=CC(=C2C=CN(C)C=C2)C=C1,27%,·,6%,-10%,·,·,
NS(=O)(=O)c1ccc(N=Nc2ccc(O)c3ncccc23)cc1,37%,-3%,-17%,·,·,·,
c1coc(-c2nn3c(-c4ccco4)nnc3s2)c1,?,?,-12%,?,-29%,?,
CCOc1ccc(OCC)c(NS(=O)(=O)c2cc(-c3onc(C)c3C)ccc2OC)c1,·,·,0%,·,·,·,
COc1cc(N)c(Cl)cc1C(=O)OCCCN1CCCCC1,-2%,·,-10%,2%,·,·,
CC1CCCCC1NC(=S)NC(=O)c1ccccc1Br (stereo unspecified),8%,-29%,-9%,40µM*,3%,-13%,
CCCN1C(=O)/C(=C/c2ccco2)SC1=Nc1ccc(OC)cc1,?,-3%,-21%,25µM*,?,-9%,
O=C(NC1CCCC1)c1ccc2nc(-c3ccco3)c(-c3ccco3)nc2c1,?,40µM*,?,?,-27%,-21%,
NC(=O)c1cccc(-c2noc(-c3ccccc3C(F)(F)F)n2)c1,2%,·,·,·,·,·,
CC(C)c1onc(-c2c(Cl)cccc2Cl)c1COc1ccc(/C=C/c2cccc(C(=O)O)c2)c(Cl)c1,-5%,·,32µM*,32µM*,·,35µM*,
Cc1ccc2cc(CN(Cc3ccc4c(c3)OCO4)Cc3nnnn3Cc3ccco3)c(=O)[nH]c2c1C,9%,-2%,-28%,i,?,·,
C=C1C(=O)OC2C1CC/C(C)=C/CCC1(C)OC21 (stereo unspecified),-9%,·,2%,i,·,·,
Cc1[nH][nH]c(=O)c1C(c1ccc(-c2ccc(C(=O)O)cc2)o1)c1c(C)[nH][nH]c1=O,?,?,-4%,11µM*,?,-8%,RECQ1 conf=-3%[114 µM]
CCCC(=O)Nc1nc2nc(-c3ccccc3)cc(-c3ccccc3)n2n1,3%,-6%,-3%,-10%,5%,·,
CCOc1ccccc1N(CC)C(=O)Cn1ncc2c([nH]c3ccccc32)c1=O,·,·,-2%,·,·,·,
O=c1cc(-c2ccc(O)cc2)oc2c([C@@H]3O[C@H](CO)[C@@H](O)[C@H](O)[C@H]3O)c(O)c([C@@H]3O[C@H](CO)[C@@H](O)[C@H](O)[C@H]3O)c(O)c12,?,-4%,-2%,-8%,-1%,·,
CC(=O)OC[C@@H]1O[C@H](CCO/N=C\[C@@H](C)[C@H](OCc2ccccc2)C(C)C)C=C[C@@H]1OC(C)=O,?,·,-1%[12.4 µM],-2%[11.5 µM],·,·,
CC1Cc2ccccc2N1C(=O)CSc1nnc(-c2ccc(S(=O)(=O)N3CCOCC3)cc2)n1C (stereo unspecified),12%,-6%,-1%,-3%,-8%,·,RECQ1 conf=0%;ADP FP counter=?
CCCCC(C=O)NC(=O)C(CC(C)C)NC(=O)OCc1ccccc1 (stereo unspecified),9%,·,1%,-5%,·,·,
O=C(/C=C\c1ccco1)NC(=S)Nc1ccccc1O,0%,?,-7%,-21%,-19%,·,
Oc1c(Cl)cc(Oc2cc(Cl)c(O)c(CN3CCOCC3)c2)cc1CN1CCOCC1,·,-3%,·,·,·,·,
Cc1cccc(-c2nc(SCC(=O)Nc3ccc4c(c3)OCO4)c(-c3ccccc3)[nH]2)c1,·,·,-14%,·,·,·,
CCOC(=O)C1(C)C=C(Nc2cccc(C)c2)C(=O)N1c1ccccc1 (stereo unspecified),·,·,-11%,·,·,·,
CC1(C(=O)O)NCCc2cc(O)c(O)cc21 (stereo unspecified),5.6µM*,·,·,6.3µM*,·,·,RECQ1 conf=?;ADP FP counter=3.2µM*
SMILES,APE1 inh,WRN helicase inh,BLM helicase inh,RECQ1 inh-1,L3MBTL1 inh,RECQ1 inh-2,others
COc1ccc(CN(Cc2ccco2)C(=O)COc2ccc(Cl)cc2C)cc1,·,·,-9%,·,·,·,
Cc1c(Cc2ccccc2)c(=O)oc2cc(O)ccc12,0%,-8%,-8%,0%,7%,·,
Cn1cnc([N+](=O)[O-])c1Oc1cccc2ccccc12,18%,-26%[57.1 µM],1%,5µM*,4%,-16%,
CC1(C)[C@@H](OC(=O)CCC(=O)O)CC[C@]2(C)[C@H]3C(=O)C=C4[C@@H]5C[C@@](C)(C(=O)O)CC[C@]5(C)CC[C@@]4(C)[C@]3(C)CC[C@@H]12,-4%[21 µM],·,·,·,·,·,
NCCCC[C@H](N)C(=O)N[C@@H](CCCN=C(N)N)C(=O)N1CCC[C@H]1C(=O)N1CCC[C@H]1C(=O)NCC(=O)N[C@@H](Cc1ccccc1)C(=O)N[C@@H](CO)C(=O)N1CCC[C@H]1C(=O)N[C@@H](Cc1ccccc1)C(=O)O,-4%,·,1%,-9%,·,·,
CNc1ccc(Br)cc(C(=O)/C=C/c2ccc3c(c2)OCO3)c1=O,?,?,-23%,?,28µM*,?,
C=CCn1c(NC(=O)c2ccc(Br)o2)c(S(=O)(=O)c2ccccc2)c2nc3ccccc3nc21,?,?,?,?,?,-13%,
COc1ccccc1CNc1nc(-c2ccc3c(c2)OCO3)nc2ccccc12,7%,·,-17%,?,·,-13%,
CCOC(=O)c1ccc(N2C(=O)c3n[nH]c(-c4ccco4)c3C2c2ccc(C)cc2)cc1 (stereo unspecified),·,·,-17%,·,·,·,
C=C1c2cccc(O)c2C(O)=C2C(=O)[C@]3(O)C(O)=C(C(N)=O)C(=O)[C@@H](N(C)C)[C@@H]3[C@@H](O)[C@H]12,2.5µM*,?,-11%,7.9µM*,0.89µM*,-7%,RECQ1 conf=?;ADP FP counter=7.1µM*
CN1CC(=O)NC1=N,0%,·,·,·,·,·,
Cc1ccccc1NC(=O)CSc1nc(N)c2c3c(sc2n1)CSC(C)(C)C3,-2%,-13%,-6%,22µM*,-5%,-18%,
C=C1c2cccc(O)c2C(O)=C2C(=O)[C@]3(O)C(O)=C(C(N)=O)C(=O)C(N(C)C)C3C(O)C12 (stereo partly specified),4µM*,·,-4%,8.9µM*,·,-13%,RECQ1 conf=?;ADP FP counter=7.9µM*
CCOc1ccc(C2C(=O)N(C3CCCCCC3)CC(=O)N2Cc2ccccc2)cc1OC (stereo unspecified),·,·,-1%,·,·,·,
Nc1cccc2nsnc12,-6%,-4%,-14%,-1%,2%,·,
COc1ccc(-c2c(-c3ccc(OCC(=O)NN)cc3O)n[nH]c2C)cc1OC,0%,2%,-2%,·,·,·,
COc1ccc(NC(=O)c2c3c(nc4ccccc24)CCC3)cc1S(=O)(=O)N1CCOCC1,?,?,?,22µM*,32µM*,?,
